# Over roughly 33,000 sequences, “E-score (-0.5 to 0.5)” has its median near -0.012; the highest 2% begin near 0.29. Only a selection was taken, and the highest values are over-represented in it overall.
# Molecular target: T1, Ybr033w (UniProt P38073)
# T1 sequence: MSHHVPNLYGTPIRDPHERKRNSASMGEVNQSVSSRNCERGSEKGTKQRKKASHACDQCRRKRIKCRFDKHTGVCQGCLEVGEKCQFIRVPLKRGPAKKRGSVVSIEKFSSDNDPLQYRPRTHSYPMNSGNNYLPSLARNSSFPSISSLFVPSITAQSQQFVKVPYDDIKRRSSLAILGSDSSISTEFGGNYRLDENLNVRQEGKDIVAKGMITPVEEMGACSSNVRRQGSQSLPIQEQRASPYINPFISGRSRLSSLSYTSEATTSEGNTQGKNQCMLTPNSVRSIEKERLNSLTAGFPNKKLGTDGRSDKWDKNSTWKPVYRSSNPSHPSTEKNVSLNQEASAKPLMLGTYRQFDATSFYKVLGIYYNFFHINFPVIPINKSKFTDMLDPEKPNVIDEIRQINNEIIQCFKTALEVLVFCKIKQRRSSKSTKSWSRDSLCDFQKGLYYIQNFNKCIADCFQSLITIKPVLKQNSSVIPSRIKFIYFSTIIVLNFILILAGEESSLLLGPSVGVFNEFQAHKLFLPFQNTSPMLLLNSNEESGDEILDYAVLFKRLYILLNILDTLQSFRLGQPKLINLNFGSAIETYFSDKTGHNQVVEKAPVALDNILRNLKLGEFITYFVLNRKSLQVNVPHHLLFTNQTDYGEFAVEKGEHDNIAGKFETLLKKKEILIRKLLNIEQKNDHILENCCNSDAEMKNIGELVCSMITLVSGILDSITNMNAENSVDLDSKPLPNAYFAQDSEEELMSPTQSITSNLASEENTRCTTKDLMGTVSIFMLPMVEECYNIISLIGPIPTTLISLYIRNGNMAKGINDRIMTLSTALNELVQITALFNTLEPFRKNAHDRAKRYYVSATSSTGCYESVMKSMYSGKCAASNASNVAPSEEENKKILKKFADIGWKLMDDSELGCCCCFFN
# Experiment: PBM E-score (8-mer binding enrichment) (E-score (-0.5 to 0.5)); higher = stronger / more preferred TF binding
# Settings: protein concentration: 200 nM; construct: GST-full length
# Procedure, shortened: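 Yeast transcription factors, full-length or as DNA-binding domains, were expressed with a GST tag using PURExpress in vitro transcription/translation. At about 100-200 nM they were applied to universal all-10-mer Agilent arrays, double-stranded by primer extension on fresh or once-stripped slides. Fluorescent anti-GST detected bound protein, and masliner normalised the scans. E-scores for ungapped eight-base words, pooled with reverse complements, came from the Universal PBM Analysis Suite.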
row,Sequence,PBM E-score
1,TCAGAGCA,-0.114
2,ACTATTTC,0.237
3,AGGTTGAG,-0.167
4,AATTTTTA,0.256
5,AGCCAGGG,-0.362
6,TGTTATAA,0.19
7,CCGACCAA,-0.0529
8,CGCTCCTA,-0.101
9,AGCTCTGA,-0.0863
10,ATATTGAG,0.259
11,CTCTAGGC,-0.153
12,CACTGGGA,-0.0293
13,TATCCGCA,0.306
14,GGAAATTA,0.264
15,AAATAAGT,0.295
16,AATGTGAT,0.15
17,CTGTAGGA,0.0305
18,GCATAATA,0.198
19,TCAATTAA,0.252
20,CAAGCCAG,-0.0473
21,GAGCGTTA,0.113
22,TAGATTGA,0.233
23,ATAAACAG,0.0706
24,AGTAATAT,0.336
25,GAAGTGAA,0.155

row,Sequence,PBM E-score
1,CTAATTCC,0.0934
2,AGGAATTA,0.223
3,AATTCCGT,0.312
4,ACAATTAC,0.202
5,AATCAAGC,0.0885
6,CGTTAATA,0.166
7,ATTGATCA,0.051
8,TATTCTGA,0.0151
9,AGCGCATC,0.0587
10,CATGATTC,-0.131
11,GGACAGAC,-0.174
12,AGTTGGAG,-0.0321
13,GTTAAGTA,0.113
14,TGGATTAA,0.38
15,ATCCATAG,-0.0877
16,GGCTAGGA,-0.106
17,AGCATACG,-0.0246
18,AGTGCTTA,-0.00926
19,CATTAATC,0.252
20,TACCGGAA,0.27
21,AACAAATC,0.315
22,GGACACAA,0.163
23,AATAAAGA,0.267
24,ATGGGATC,-0.0796
25,GTAGATTA,0.216

row,Sequence,PBM E-score
1,AGCACACA,-0.0313
2,CGCAGGGA,-0.202
3,AAGAATGC,0.142
4,ATTTTTAG,0.179
5,ATTTCCTC,0.176
6,TCGACCGA,-0.0438
7,CTTAACTC,0.0941
8,ATGTATTA,0.293
9,GCGGAACA,0.265
10,GATTGTTA,0.0997
11,ATGATAAA,0.238
12,AATTCCGC,0.172
13,AAACAAAC,0.229
14,GATCAAAA,0.296
15,GTTAATGA,0.12
16,ATACTTTA,0.23
17,GGGGAATA,-0.0146
18,GAGTAATC,0.132
19,AAAGTCGG,-0.122
20,CTAATTTA,0.257
21,AACTAATC,0.192
22,ATTCTAGC,0.0909
23,GCGGATGA,0.0612
24,GTGGAAAC,-0.0663
25,AATTTAGT,0.241

row,Sequence,PBM E-score
1,GATAATAA,0.194
2,AATCACCA,0.295
3,CAGGAACG,-0.0646
4,GATATATA,0.289
5,AAATTTAA,0.29
6,CGAATTGC,-0.0195
7,AACTCAAT,0.0866
8,GGAGAACA,0.026
9,AAACATCC,0.192
10,TAATAATA,0.33
11,AAGAAAAA,0.258
12,AACGATGG,-0.0425
13,AGTAGTAT,0.185
14,TACATTAA,0.345
15,CCCACAAA,0.0286
16,CTGGATAA,0.316
17,CCGGATGC,-0.178
18,GCATTATA,0.0824
19,CGAAGCTC,-0.147
20,CAGCATAG,-0.0334
21,TGAAGAAA,0.134
22,CGCAGGTC,-0.168
23,CTGGCCTA,-0.0592
24,CACTTTTA,0.0413
25,AATTCACT,0.249

row,Sequence,PBM E-score
1,GCGAGACA,-0.0827
2,GTTATTTA,0.258
3,CATCTCAA,0.119
4,TACTAGTA,0.377
5,AAATATTA,0.211
6,CGTGAACA,0.00947
7,ATTCGGAA,0.269
8,CTTTTTCC,0.361
9,AGAACAAA,0.33
10,AGGAAAAT,0.379
11,TTGGAAAA,0.298
12,AACTTAAT,0.314
13,GAGCCAAA,-0.113
14,TAAGTTAA,0.206
15,CCGGGTCG,-0.279
16,ACCAGAGA,0.0781
17,AGTTAATC,0.368
18,AAGTAATA,0.0769
19,AAAAGACC,-0.141
20,ATAATGAG,0.0777
21,ATGAACTC,0.0731
22,ACTGAACC,0.00627
23,ACCTTTTG,-0.0505
24,AAAAGCCA,0.3
25,AAAACTTA,0.362

row,Sequence,PBM E-score
1,CTCATCAG,0.0236
2,ACTTTATG,0.132
3,ATATTTAC,0.215
4,AAAGTTGT,0.302
5,GCGCTGAA,-0.0684
6,CATTAATA,0.321
7,CAAAATTG,0.0527
8,CTAGAGAC,-0.0751
9,AATCACCG,-0.0481
10,ATAATGAT,0.203
11,AAGTGAAA,0.29
12,CGTTCTTA,0.0158
13,CACGCGCG,-0.0876
14,GTAATATA,0.299
15,ATTAAATC,0.213
16,AAGTTATT,0.3
17,GTAACCAC,-0.255
18,ATTCTTCA,0.129
19,GCTAGTAA,-0.014
20,AGATTTTC,0.322
21,AAAGATAA,0.299
22,GATTTACA,0.297
23,ATTACTCA,0.296
24,ATTTATTG,0.0954
25,CATTTTAA,0.16

row,Sequence,PBM E-score
1,AACTAACT,0.126
2,CTATTCCC,-0.043
3,CTTGGCTC,-0.146
4,CACGAGTA,0.0368
5,AAATATGG,0.12
6,AGGGTGGG,-0.0779
7,TAAATTTA,0.289
8,ATCCCAAC,0.079
9,ATTACAGG,0.326
10,ATTATTTG,0.335
11,CGATCAAC,-0.144
12,CTGGAATC,-0.00413
13,AAATAATA,0.344
14,CTAATTTC,0.181
15,ATCCGCTC,-0.102
16,TACCTTGA,0.0473
17,AAATAAAG,0.281
18,CCAGAGCA,-0.0441
19,GCCGGAAA,0.302
20,CTCTGCTC,-0.16
21,TCCCTAAA,0.0945
22,GCGAGGAA,0.125

# Reference: the supplement of paper PMC3334620
